Reference: PubChem BioAssay (NCATS)
Results filed as inconclusive are left out. Where a call stands in place of a potency, no number is given. Values without a mark were called inactive. Calls of active or inactive are those of the source. Calls come from the whole dose curve; as a rule, active = well fitted inhibition curve with a large enough effect; inconclusive = small, poorly fitted or top-dose-only effect; inactive = no such curve, though single readings can be large or run the other way.

Tests used:
[1] = tested on: Zika virus NS2B-NS3 protease (unlinked complex); assay: Primary screen GU Rhodamine qHTS for Zika virus inhibitors: Unlinked NS2B-NS3 protease assay (AID 1347159); note: nearly all actives have a fitted effect of over 60% in size; note: potency is the fitted concentration of half-maximal effect
Outline: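 Percent inhibition derives from the 15-min fluorescence change (ex 480, em 540 nm), normalized to no-enzyme and no-inhibitor wells. Reactions contained 25 nM NS2B-NS3 complex and 1.5 microM substrate in 10 mM Tris-HCl pH 8.0.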

[2] = tested on: Zika virus NS2B-NS3 protease (linked construct); assay: Primary screen NINDS Rhodamine qHTS for Zika virus inhibitors (AID 1347160); note: nearly all actives have a fitted effect of over 55% in size
Outline: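 In 10 mM Tris-HCl pH 8.0 containing 0.01% Tween 20, linked NS2B-NS3 protease (25 nM final) is exposed to test compounds for 15 min. Cleavage of 1.5 microM Rhodamine110 substrate is tracked by fluorescence over 15 min.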

Row | Structure (SMILES) | Potency [1] | Potency [2] | activity change, negative = inhibition [1] | outcome [2]
1 | Cc1c(C)c(NCC(=O)N(C)C2CCN(Cc3ccc(C(N)=O)cc3)CC2)c(C)c(C)c1N | inactive | inactive |  | 
2 | CC1(C)CC[C@]2(C(=O)O)CC[C@]3(C)C(=CCC4[C@@]5(C)C(=O)C[C@H](O)[C@@](C)(CO)C5CC[C@]43C)[C@@H]2C1 (stereo partly specified) | inactive | inactive |  | 
3 | CC(=O)/C=C/C1(O)C(C)=CC(=O)CC1(C)C (stereo unspecified) | inactive | inactive |  | 
4 | C[C@H](/C=C/[C@@]1(O)[C@H](C)CC(=O)CC1(C)C)O[C@@H]1O[C@H](CO[C@@H]2OC[C@@H](O)[C@H](O)[C@H]2O)[C@@H](O)[C@H](O)[C@H]1O | inactive | inactive |  | 
5 | C/C=C/C(=O)OC1/C=C/C(O)C(OC(C)=O)CCC(=O)OC1C (stereo unspecified) | inactive | inactive |  | 
6 | CC(C)=CCC[C@](C)(O[C@@H]1O[C@H](CO[C@@H]2O[C@@H](CO)[C@H](O)[C@H]2O[C@@H]2OC[C@@H](O)[C@H](O)[C@H]2O)[C@@H](O)[C@H](O)[C@H]1O)[C@H]1CC[C@]2(C)[C@@H]1[C@H](O)CC1[C@@]3(C)CC[C@H](O[C@@H]4O[C@H](CO)[C@@H](O)[C@H](O)[C@H]4O[C@@H]4O[C@H](CO)[C@@H](O)[C@H](O)[C@H]4O)C(C)(C)C3CC[C@]12C (stereo partly specified) |  |  | 0.816% [at 19.1 µM] | inactive [at 10.7 µM]
7 | CC1=CCC[C@@H]2[C@@](C)(CCc3ccoc3)[C@H](C(=O)O)CC[C@@]12C | 31.6 µM (active) | inactive |  | 
8 | O=C(OC1C=C(CO)C2C(OC3OC(CO)C(O)C(O)C3O)OC=CC12O)c1ccc(O)cc1 (stereo unspecified) | inactive | inactive |  | 
9 | C=C[C@H]1[C@H](O[C@@H]2O[C@H](CO)[C@@H](O)[C@H](O)[C@H]2O)OC=C(C(=O)OC)[C@H]1CCO | inactive | inactive |  | 
10 | C[C@]12CC/C(=N\OCC(=O)O)C=C1CC[C@@H]1[C@@H]2[C@@H](O)C[C@@]2(C)[C@H]1CC[C@]2(O)C(=O)CO | inactive | inactive |  | 
11 | CC(=O)O[C@H]1[C@H](OC(=O)C(C)C)[C@]2(C)OC3(CC[C@]2(C)[C@H]2CCC[C@]4(CO4)[C@]12C)COC(=O)C3 (stereo partly specified) | inactive | inactive |  | 
12 | CCOC(=O)CSc1nc2c(sc3ccccc32)c(=O)n1CCCN1CCCC1 | inactive | inactive |  | 
13 | N#CC1C(=O)N=C(c2cc(Cl)ccc2O)C=C1c1cc(OCc2ccccc2)cc(OCc2ccccc2)c1 (stereo unspecified) | inactive | inactive |  | 
14 | C=C1C2(C)CC3C4(C)C=CC(=O)OC(C)(C)C4CCC3(C)C1(C(=O)OC)C(=O)C(C)(O)C2=O (stereo unspecified) | inactive | inactive |  | 
15 | O=C(CCc1ccccc1)c1c(O)c([C@@H]2O[C@H](CO)[C@@H](O)[C@H](O)[C@H]2O)c(O)c([C@@H]2O[C@H](CO)[C@@H](O)[C@H](O)[C@H]2O)c1O | inactive | inactive |  | 
16 | CC1(C)CC[C@]2(C(=O)O)CC[C@]3(C)C(=CCC4[C@@]5(C)CC[C@H](O[C@@H]6O[C@H](C(=O)O)[C@@H](O)[C@H](O[C@@H]7O[C@H](CO)[C@H](O)[C@H](O)[C@H]7O)[C@H]6O[C@@H]6O[C@H](CO)[C@@H](O)[C@H](O)[C@H]6O)C(C)(C)C5CC[C@]43C)[C@@H]2C1 (stereo partly specified) | 5.62 µM (active) | inactive |  | 
17 | Cc1occc(=O)c1O[C@@H]1O[C@H](CO[C@@H]2OC[C@](O)(CO)[C@H]2O)[C@@H](O)[C@H](O)[C@H]1O | inactive | inactive |  | 
18 | OC[C@H]1O[C@@H](O[C@H]2[C@H](O)[C@@H](CO)O[C@@H](OCc3ccccc3)[C@@H]2O[C@@H]2OC[C@](O)(CO)[C@H]2O)[C@H](O)[C@@H](O)[C@@H]1O | inactive | inactive |  | 
19 | Nc1ncnc2c1ncn2[C@H]1O[C@@H](C(=O)N2CCN(CC(=O)Nc3cccc4c3CNC4=O)CC2)[C@H](O)[C@@H]1O | inactive | inactive |  | 
20 | C=C1CCC(OC(C)=O)C2(C)CC3OC(=O)C(C)=C3CC12 (stereo unspecified) | inactive | inactive |  | 
21 | COc1ccc(/C=C/C(=O)O[C@@H]2[C@@H](OC(C)=O)[C@@H](OC(C)=O)[C@H](O[C@H]3[C@@H]4C=CO[C@@H](O[C@@H]5O[C@H](CO)[C@@H](O)[C@H](O)[C@H]5O)[C@@H]4[C@@]4(CO)O[C@@H]34)O[C@H]2C)cc1 | inactive | inactive |  | 
22 | CNc1nc(Cc2ccccc2)nc2c1CCNC[C@@H]2C | inactive | inactive |  | 
23 | CC1=CC23[C@H](C=C(C(=O)O)[C@@H]2COC(=O)[C@]3(O)CO)[C@@H]1C (stereo partly specified) | inactive | inactive |  | 
24 | COC1OC(O)C2(CCC3(O2)C(C)CC2OC(=O)C4(C)CCCC3(C)C24)C1O (stereo unspecified) | inactive | inactive |  | 
25 | O=C(O[C@@H]1O[C@H](CO)[C@@H](O)[C@H](O)[C@H]1O)c1ccccc1 | inactive | inactive |  | 
26 | CC(=O)OCC1OC(O[C@H]2CC[C@@]3(C)C(CC[C@]4(C)C3CC=C3[C@@H]5CC(C)(C)CC[C@]5(C(=O)O)CC[C@]34C)[C@]2(C)CO)C(O)C(O)C1OC1OC(C)C(O)C(OC2OCC(O)C(O)C2O)C1O (stereo partly specified) | inactive | inactive |  | 
27 | COc1cc(C2CC(=O)Nc3c2cc(Br)c2ccccc32)cc(OC)c1OC (stereo unspecified) | inactive | inactive |  | 

Row | Structure (SMILES) | Potency [1] | Potency [2] | activity change, negative = inhibition [1] | outcome [2]
28 | COc1cc2c(cc1OC)N1C(=O)C[C@@]34C=CC[N@+]5([O-])CC[C@H]2[C@H](CC3)[C@@]145 | inactive | inactive |  | 
29 | CN(C)c1ccc(C2O[C@@H](c3ccccc3)C[C@H](c3ccccc3)O2)cc1 (stereo partly specified) | inactive | inactive |  | 
30 | C=C(C(=O)O)[C@@H]1CC[C@@]2(C)CCC[C@@](C)(O)[C@@H]2C1 | inactive | inactive |  | 
31 | O=C(Nc1ccc(N2CCC(C(=O)N3CCOCC3)CC2)cc1)c1cnc(Oc2ccccc2)nc1 | inactive | inactive |  | 
32 | CN1C(=O)N(c2cc(Cl)cc(Cl)c2)C(=O)[C@@]1(C)Cc1ccc(Br)cc1 | inactive | inactive |  | 
33 | COc1cc(/C=C/C(=O)O[C@H]2[C@@H]3C=CO[C@@H](O[C@@H]4O[C@H](CO)[C@@H](O)[C@H](O)[C@H]4O)[C@@H]3[C@@]3(CO)O[C@@H]23)ccc1O | inactive | inactive |  | 
34 | CC1CCC23COC(=O)C2=CC(O)CC3C1(C)CCc1ccoc1 (stereo unspecified) | inactive | inactive |  | 
35 | O=C(C1OC1/C=C/c1ccc2c(c1)OCO2)N1CCCCC1 (stereo unspecified) | inactive | inactive |  | 
36 | COC(=O)C1=COC(O[C@@H]2O[C@H](CO)[C@@H](O)[C@H](O)[C@H]2O)[C@@H]2[C@@](C)(O)[C@@H](OC(=O)/C=C/c3ccccc3)C[C@]12O (stereo partly specified) | inactive | inactive |  | 
37 | COc1cc(/C=C/CO[C@@H]2O[C@H](CO)[C@@H](O)[C@H](O)[C@H]2O)cc(OC)c1O[C@@H]1O[C@H](CO)[C@@H](O)[C@H](O)[C@H]1O | inactive | inactive |  | 
38 | CC(=O)O[C@H]1C[C@@H](O)C(C)(C)C2C[C@@H](OC(C)=O)[C@@]3(C)C4=CCC(C(CO)CC(O)C5OC5(C)C)[C@]4(C)CCC3[C@]21C (stereo partly specified) | inactive | inactive |  | 
39 | C[C@@H]1C(=O)O[C@H]2[C@H]1CC[C@@]1(C)C(=O)C=C[C@@](C)(O)[C@H]21 | inactive | inactive |  | 
40 | NCCCCN(Cc1nc2ccccc2[nH]1)[C@H]1CCCc2cccnc21 | inactive | inactive |  | 
41 | COc1ccc2[nH]c(S(=O)Cc3ncc(C)c(OC)c3C)nc2c1 (stereo unspecified) | inactive | inactive |  | 
42 | C/C=C/C=C/[C@@H]1O[C@](O)([C@H](CC)C(=O)NC/C=C/C=C(\C)[C@@H](OC)[C@@H](C)[C@@H]2O[C@H](/C=C/C=C/C=C(\C)C(=O)c3c(O)ccn(C)c3=O)[C@H](O)[C@@H]2O)[C@H](O)[C@H](O)C1(C)C | inactive | inactive |  | 
43 | O=C(C[C@@H]1C(C(=O)O)=CO[C@@H](O[C@@H]2O[C@H](CO)[C@@H](O)[C@H](O)[C@H]2O)/C1=C\CO)OCCc1ccc(O)cc1 | inactive | inactive |  | 
44 | COc1cccc(CN(C(=O)CC(C)(C)C)C2CC(C(=O)N3CCNCC3)N(Cc3ccc4c(c3)OCO4)C2)c1 (stereo unspecified) | inactive | inactive |  | 
45 | CC1(C)Oc2ncnc(N)c2N=C1c1ccc(C2CCC(CC(=O)O)CC2)cc1 (stereo unspecified) | inactive | inactive |  | 
46 | CC(=O)OC(C)C(C)(O)C(=O)O[C@@H]1CC[C@]2(C)CC(=O)C(=C(C)C)C[C@H]2[C@]1(C)OC(C)=O (stereo partly specified) | inactive | inactive |  | 
47 | C[C@H]1CC[C@@]2(OC1)O[C@H]1CC3C4CC[C@H]5C[C@@H](O[C@@H]6O[C@H](CO)[C@H](O[C@@H]7O[C@H](CO)[C@@H](O)[C@H](O[C@@H]8OC[C@@H](O)[C@H](O)[C@H]8O)[C@H]7O[C@@H]7O[C@H](CO)[C@@H](O)[C@H](O)[C@H]7O)[C@H](O)[C@H]6O)[C@H](O)C[C@]5(C)C4=CC(=O)[C@]3(C)[C@H]1[C@@H]2C (stereo partly specified) | inactive | inactive |  | 
48 | C[C@@H]1O[C@@H](O[C@@H]2[C@@H](O)[C@H](O[C@H]3[C@H](O[C@H]4CC[C@@]5(C)C(CC[C@]6(C)C5CC=C5[C@@H]7CC(C)(C)CC[C@]7(C(=O)O[C@@H]7O[C@H](CO)[C@@H](O)[C@H](O)[C@H]7O)CC[C@]56C)C4(C)C)O[C@H](C(=O)O)[C@@H](O)[C@@H]3O)OC[C@H]2O)[C@H](O)[C@H](O)[C@H]1O (stereo partly specified) | inactive | inactive |  | 
49 | CCC(=O)OCC(=O)[C@@]1(OC(=O)CC)[C@@H](C)C[C@H]2[C@@H]3CCC4=CC(=O)C=C[C@]4(C)[C@@]3(F)[C@@H](O)C[C@@]21C | inactive | inactive |  | 
50 | CCC(C)C(N)C(=O)NCCN1CCOCC1 (stereo unspecified) | inactive | inactive |  | 
51 | COC(=O)C1=CO[C@@H](O[C@@H]2O[C@H](CO)[C@@H](O)[C@H](O)[C@H]2O)[C@@H]2[C@@H](C)[C@@H](O)C(O)[C@H]12 (stereo partly specified) | inactive | inactive |  | 
52 | Cc1c(F)cc(C(=O)NC2CC2)cc1-c1ccc(C(=O)NCC(C)(C)C)cn1 | inactive | inactive |  | 
53 | COc1cc2nc(=NC(=O)c3cccnc3)n3c(c2cc1OC)NCC3 | inactive | inactive |  | 
